Our source for the growth inhibition values is PubChem BioAssay (NCI).

A short description of assay [1]: NCI Yeast Anticancer Drug Screen. Data for the rad50 strain (AID 155).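 Note: 0% = growth of vehicle-only cultures of the same strain.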 Conditions: S. cerevisiae rad50 strain growth inhibition; at 50.0 µM; stronger effect = higher value. An outline of the steps: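 Cells are treated with compound, grown, and their growth is then scored against vehicle-only cultures of the same repair-deficient yeast strain.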
Assay [2] is described as follows: NCI Yeast Anticancer Drug Screen. Data for the mec2-1 strain (AID 157). Conditions: S. cerevisiae mec2-1 strain, at 50.0 µM, stronger effect = higher value. An outline of the steps: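 Strain: mec2-1 (DNA repair/cell cycle alteration). Compound exposure, then growth measured; inhibition expressed relative to vehicle.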
The nature of assay [3]: NCI Yeast Anticancer Drug Screen. Data for the sgs1 mgt1 strain (AID 161).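 Note: 0% = growth of cultures given vehicle only.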 Conditions: S. cerevisiae sgs1 mgt1 strain, at 50.0 µM, stronger effect = higher value. The essentials:
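Read-out: growth inhibition vs vehicle controls. Cells: mutant yeast strain deficient in DNA damage repair.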

Assay [4] in a line: NCI Yeast Anticancer Drug Screen. Data for the cln2 rad14 strain (AID 165).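 Note: 0% = growth equal to vehicle treated cultures.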 Conditions: S. cerevisiae cln2 rad14 strain, at 50.0 µM, stronger effect = higher value. The essentials:
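Compounds are applied to the cln2 rad14 yeast strain, and growth is then compared with that of vehicle-treated cultures to give inhibition.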

Assay [5] can be described thus: NCI Yeast Anticancer Drug Screen. Data for the bub3 strain (AID 167). Conditions: S. cerevisiae bub3 mutant strain, at 50.0 µM, stronger effect = higher value. The essentials:
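Part of a panel of yeast mutants defective in DNA damage repair or cell cycle regulation. Each strain is grown with compound, and inhibition is calculated relative to solvent-treated cultures.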

Assay [6] is described as follows: NCI Yeast Anticancer Drug Screen. Data for the mlh1 rad18 strain (AID 175). Conditions: S. cerevisiae mlh1 rad18 strain growth inhibition; at 50.0 µM; stronger effect = higher value. An outline of the steps: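 Read-out is yeast growth inhibition, calculated against vehicle-only controls. The compound was applied to a strain engineered with DNA damage repair alterations.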

This is part of a sample that, as a whole, favours compounds with a hit. Of some 79,000 tested, about 15% had one in any assay. Values without a mark were called inactive. The source made the active and inactive calls. Cut-off read from the data, not from the text of the source: active = growth inhibition above about 70%; inactive = the rest.

Regarding `O=C(O)CN(CCN(CC(=O)O)CC(=O)O)CC(=O)O.[Co+2]`, the growth inhibition was 0.25% in assay [1]; -3.85% in assay [2]; 13.2% in assay [3]; 19.1% in assay [4]; 16.4% in assay [5]; 7.45% in assay [6].
Take `c1ccc(-c2cccc(-c3ccccc3)c2)cc1`: the growth inhibition in assay [1] is 30.1%; in assay [2] it was 15.3%; in assay [3], 31.3%; in assay [4], -0.6%; in assay [5], 24.6%; in assay [6] it was 44%.
Consider `OCN1CCC23c4c5ccc(O)c4OC2C(O)C=CC3C1C5` (stereo not given), for which the growth inhibition in assay [1] was -4.75%; in assay [2] it was -3.4%; in assay [3], 3.35%; in assay [4], -68.5%; in assay [5], 20.1%; in assay [6], -12%.
Take `CCC(C)C(CC)C(=O)NC(N)=O` (stereo not given): the growth inhibition in assay [1] is 4.4%; in assay [2] it was 4.55%; in assay [3] it was -11.4%; in assay [4], -1.35%; in assay [5], 8.5%; in assay [6], 0.95%.
On to `Clc1ccc(C2ON2c2ccccc2)cc1` (stereo not given) (tested in a mixture with another compound), for which the growth inhibition in assay [1] is 3.1%; in assay [2] it was 14.6%; in assay [3], 16.2%; in assay [4], 4.45%; in assay [5] it was -8.4%; in assay [6], 18.2%.
Turning to `CCN(CC)C1C=CCCC1` (stereo not given), the growth inhibition in assay [1] was -18.1%; in assay [2] it was -8.05%; in assay [3], -20.1%; in assay [4] it was 0.75%; in assay [5] it was -11.7%; in assay [6], -7.3%.
As to `COC1OC(CN=[N+]=[N-])C2OC12` (stereo not given), the growth inhibition is 5.4% in assay [1]; -0.3% in assay [2]; -3.2% in assay [3]; 3.9% in assay [4]; 0.6% in assay [5]; 7.95% in assay [6].
Regarding `C/C=C(\C)C(=O)N[C@@H](c1ccccc1)[C@@H](O)C(=O)OC1C[C@@]2(O)[C@@H](OC(=O)c3ccccc3)[C@@H]3[C@]4(OC(C)=O)CO[C@@H]4C[C@H](O)[C@@]3(C)C(=O)[C@H](OC(C)=O)C(=C1C)C2(C)C` (stereo not given in full), the growth inhibition in assay [1] was 34.1%; in assay [2], 13.6%; in assay [3], 13.8%; in assay [4] it was 16.9%; in assay [5], 21.4%; in assay [6], 29.9%.
Take `COc1ccc(N2CC=C(c3ccccc3)OP2(=O)N2CC2)cc1` (stereo not given): the growth inhibition in assay [1] was -20.4%; in assay [2], 25.9%; in assay [3], 5.9%; in assay [4], 18.2%; in assay [5] it was 0.95%; in assay [6], -7.7%.
Regarding `COc1cc(C2c3cc4c(cc3OC(NCCO)C2C)OCO4)cc(OC)c1O` (stereo not given), the growth inhibition in assay [1] was 6.1%; in assay [2], -11.5%; in assay [3], -14.3%; in assay [4], 9.25%; in assay [5], -18.1%; in assay [6], -0.65%.
For the molecule `CC(=O)OCC1OC(OC(C)=O)C(N(CCCl)CCCl)C(OC(C)=O)C1OC(C)=O` (stereo not given), the growth inhibition in assay [1] is 2.2%; in assay [2], 7%; in assay [3], 6.75%; in assay [4] it was 23.9%; in assay [5] it was -2.25%; in assay [6] it was -33.6%.
In the case of `CCCN(CCC)C(=O)[S-].CCCN(CCC)C(=O)[S-].[Ni+2]`, the growth inhibition is 35% in assay [1]; -6.25% in assay [2]; 33.4% in assay [3]; -38.6% in assay [4]; 2.7% in assay [5]; -3.5% in assay [6].
Take `O=C(O)c1ccc(I)cc1.[Ni]`: the growth inhibition is 82.8% (active) in assay [1]; 5.7% in assay [2]; 57.1% in assay [3]; 8.85% in assay [4]; 85% (active) in assay [5]; 30% in assay [6].
Turning to `CCOP(=O)(OCC)C1CCC(=O)O1` (stereo not given), the growth inhibition in assay [1] is -14.2%; in assay [2] it was -20.2%; in assay [3] it was -14%; in assay [4], 12.4%; in assay [5], 10.6%; in assay [6] it was 10.6%.
On to `CN1CC=C(OP(=O)(NCc2ccccc2)N(CCCl)CCCl)CC1` (stereo not given), for which the growth inhibition in assay [1] was -6.25%; in assay [2], -12.8%; in assay [3] it was 0.9%; in assay [4], -3.1%; in assay [5], -17.4%; in assay [6] it was -34%.
Turning to `CC1(C)CCC(C)(C)c2c1ccc(O)c2Cc1c(O)ccc2c1C(C)(C)CCC2(C)C`, the growth inhibition was 3.55% in assay [1]; -30.8% in assay [2]; -39% in assay [3]; -17.2% in assay [4]; -41.2% in assay [5]; -6.8% in assay [6].
Turning to `CC1(C)OP(=O)(O)C=C1[Se]c1ccccc1`, the growth inhibition was 19.2% in assay [1]; 11.2% in assay [2]; 24.4% in assay [3]; 4.95% in assay [4]; -3.2% in assay [5]; 26.6% in assay [6].
`O=P(O)(O)c1ccccc1` (tested in a mixture with another compound): the growth inhibition was -28.9% in assay [1]; -6.45% in assay [2]; -15.2% in assay [3]; -35.1% in assay [4]; -31.9% in assay [5]; 2.7% in assay [6].
Turning to `C[N+]1(C)CCN(c2ccccc2)CC1`, the growth inhibition in assay [1] was 18.9%; in assay [2], -29.6%; in assay [3], -12.5%; in assay [4] it was 14.2%; in assay [5], -8.9%; in assay [6], -5.35%.
Turning to `CCOC(=O)C1OC(C2(C)OC3(OC4(C=CC3O)OC(C(C)C(=O)C(C)C(O)C(C)CC(C)c3c(Cl)cc(C)c(O)c3C(=O)O)C(C)CC4C)C(C)C2OC)CC1O` (stereo not given), the growth inhibition in assay [1] is -12.7%; in assay [2], -27%; in assay [3] it was -6.95%; in assay [4] it was 22.9%; in assay [5] it was 5.9%; in assay [6], 5.75%.
